Results reported in PubChem BioAssay (Tox21).
Inconclusive results are not listed. Calls of active or inactive are those of the source. The call rests on the fitted dose curve; in most records, active means well fitted cell-killing curve with a large enough effect in the repeat runs; inconclusive means weak or mixed curves; inactive means flat fitted curve, though single readings scatter.

Assay: qHTS RealTime-Glo MT Cell Viability Assay in HepG2 cells - 8 hour (AID 1224873); further: nearly all actives have a fitted effect of over 55% in size
Conditions: RealTime-Glo luminescence; series mostly up to 76.8 µM; viability change, negative = cytotoxic: at the top concentration
Source text: National Center for Advancing Translational Sciences [NCATS]
NIH Chemical Genomics Center [NCGC]
U.S. Environmental Protection Agency [EPA]
National Institutes of Environmental Health Sciences [NIEHS]
National Toxicology Program [NTP]
U.S. Food and Drug Administration [FDA]
Measure of cell viability is critical in the cell-base assay. Analysis of cell viability is necessary for the characterization of cell responses to cytotoxic drugs and environmental stress. A RealTime-Glo MT Cell Viability Assay to monitor cell viability in real time of continues cell culture during 40 hours of compound treatment was used to screen Tox21 10K library compounds in HepG2 cells. The RealTime-Glo MT Cell Viability Assay is a nonlytic, homogeneous, bioluminescent method to measure cell viability in real time using a simple, plate-based method. The assay involves adding NanoLuc luciferase and a cell-permeant prosubstrate to cells in culture. Viable cells reduce the proprietary prosubstrate to generate a substrate for NanoLuc luciferase. This substrate diffuses from cells into the surrounding culture medium, where it is rapidly used by the NanoLuc Enzyme to produce a luminescent signal. The signal correlates with the number of viable cells, making the assay well suited for cytotoxicity studies.
Tox21 Assay Protocol Summary:
The mixture of HepG2 cell suspension and reagents were dispensed at 600cells/6 ul/well in 1536-well tissue culture treated black solid bottom plates using a Multidrop dispenser. After the assay plates were incubated at a 37 C/5% CO2 incubator for 5 hours, 23 nL of compounds dissolved in DMSO, positive and negative controls was transferred to the assay plate by a pintool work station. The plates were incubated at 37 C for 40 hours. The luminescence intensity were measured at 0h, 8h, 16h, 24h, 32h and 40h time points using ViewLux plate reader during compound treatment.
On the % scale 0 is the no-effect control and ±100 the full control effect.

SMILES	viability change, negative = cytotoxic	outcome
Clc1nc(Cl)nc(Nc2ccccc2Cl)n1	1.35% (inactive)	–
C[C@]12C=CC(=O)C=C1CC[C@@H]1[C@@H]2CC[C@@]2(C)[C@H]1CC[C@]2(C)O	3.81% [at 35.3 µM] (inactive)	–
O=P(O)(O)CN(CP(=O)(O)O)CP(=O)(O)O	–	inactive
COc1ccc2c(C(=O)c3ccc(Cl)cc3)c(C)n(CC(=O)O)c2c1	-3% [at 35.3 µM] (inactive)	–
NC(=O)CS(=O)C(c1ccccc1)c1ccccc1 (stereo not given)	6.16% [at 35.3 µM] (inactive)	–
CC(C)(C)c1cc(O)ccc1O	–	inactive
ClCCN1CCCC1	8.9% [at 35.3 µM] (inactive)	–
COc1cc(CCN)cc(OC)c1OC	0.337% (inactive)	–
CC(C)[C@]12CC(=O)[C@H](C)[C@H]1C2	-0.757% (inactive)	–
C(COCC1CO1)OCC1CO1 (stereo not given)	0.92% (inactive)	–
CCOC(=O)Nc1cccc(OC(=O)Nc2ccccc2)c1	4.35% (inactive)	–
COc1cccc([C@@]2(O)CCCC[C@@H]2CN(C)C)c1	0.369% [at 35.3 µM] (inactive)	–
C/C=C/CC#N	-0.432% (inactive)	–
COC1=CC(=O)O[C@@H](/C=C/c2ccccc2)C1	-1.65% (inactive)	–
CS(=O)(=O)Cl	2.3% (inactive)	–
CCSC(=O)Cl	0.453% (inactive)	–
CC(C)c1ccc(O)cc1	-0.695% (inactive)	–
COc1ccccc1OC	0.851% (inactive)	–
Cl/C=C/CCl	-0.881% (inactive)	–
CC(C)NCC(O)c1ccc([N+](=O)[O-])cc1 (stereo not given)	0.589% [at 35.3 µM] (inactive)	–

SMILES	viability change, negative = cytotoxic	outcome
CC(C)(C)C(=O)Cl	-0.119% (inactive)	–
CN(C)CCN(C)C	2.53% (inactive)	–
CCCCS(=O)(=O)Cl	0.209% (inactive)	–
COc1cc(CC(C)N)cc(OC)c1OC (stereo not given)	8.59% (inactive)	–
Clc1ccc(C(Cl)(Cl)Cl)cn1	-4.07% (inactive)	–
CC(=O)OCC1=C(C(=O)O)N2C(=O)[C@@H](N)[C@H]2SC1	1.05% [at 15.8 µM] (inactive)	–
CCN(CCO)CCO	3.13% (inactive)	–
O=C/C=C/c1ccco1	1.39% (inactive)	–
COc1ccc(C=O)cc1O	-11.4% (inactive)	–
CCCCCCCCBr	5.57% (inactive)	–
N[C@@H](Cc1ccc(Oc2cc(I)c(O)c(I)c2)c(I)c1)C(=O)O	-5.1% [at 35.3 µM] (inactive)	–
CCN(CC)CCOC(=O)C(O)(c1ccccc1)c1ccccc1	7.3% [at 35.3 µM] (inactive)	–
BrCc1ccc(Br)cc1	4.62% (inactive)	–
OP(O)c1ccccc1	-3.02% (inactive)	–
CC(C)(C)NC[C@H](O)c1ccc(O)cc1Cl	-0.703% [at 35.3 µM] (inactive)	–
C[N+]1(C)CCCCC1	6.47% (inactive)	–
BrCC1CO1 (stereo not given)	-9.13% (inactive)	–
Oc1ccc(Cc2ccc(O)cc2)cc1	-1.75% (inactive)	–
CCCN1CCC[C@@H]2Cc3[nH]ncc3C[C@H]21	-1.15% [at 35.3 µM] (inactive)	–
CN(C)C1CCCCC1	1.31% (inactive)	–
